# Source: PubChem BioAssay (NCI)
# About 79,000 compounds went through this panel and 15% of them were active in at least one assay; those are over-represented in the sample as a whole. Unmarked numbers belong to inactive results. Active and inactive are the calls of the source. Rule as the data show it: active = growth inhibition above about 70%; inactive = the rest.
# Experiment: NCI Yeast Anticancer Drug Screen. Data for the bub3 strain (AID 167)
# Conditions: S. cerevisiae bub3 mutant strain, at 5.0 µM (retest, dose inferred, filed as 0.5), hits give high values
# Outline: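 In this screen, a yeast mutant lacking normal mitotic checkpoint function is challenged with compound. Relative growth versus vehicle gives the inhibition value.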
row,SMILES,growth inhibition
1,Nc1nc2c(ccc3ccccc32)s1,-22%
2,O=C(O)CCCCC1CCCCC1.[Cu+2],17%
3,O=Cc1ccc(O)c2ccccc12,-1%
4,CC(=Nc1ccc(N(C)C)cc1)c1ccccc1,-15%
5,C/C(Cl)=N\OC(=O)Nc1ccc(C)cc1,11%
6,COC(=O)C1CCC(c2ccccc2)CC1C(=O)OC (stereo not given),25%
7,CCCCNC(=S)NC1C2CC3CC(C2)CC1C3 (stereo not given),-8%
8,CCN(CC)CCOC(=O)CCN1CC2CCC(CC2)C1,0%
9,CCOc1ccc(-c2nc3ccc(-c4nc5ccc(N6CCN(C)CC6)cc5[nH]4)cc3[nH]2)cc1,41%
10,NC(CCC(=O)NC(CS(=O)(=O)O)C(=O)O)C(=O)O (stereo not given),-3%
11,CSc1cc(C(=O)O)nc(N)n1,3%
12,CCN(CC)CCCNc1c(O)cc(C)c2sc3ccccc3c(=O)c12,14%
13,C=C1C(=O)OC2C1CC1OC2C(C)CCC/C(C)=C\CCC1(C)O (stereo not given),-1%
14,O=C1C=CC2=Nc3ccccc3CCC2=C1,-67%
15,CC(C)CC(CC(C)C)OP(=O)(O)OC(CC(C)C)CC(C)C,9%
16,O=C(O)c1ccccc1Cc1ccc2c(c1)Cc1ccccc1-2,-6%
17,Nc1c(F)cccc1F,2%
18,COc1cc(OC)c(SSCCCCS(=O)O)c(OC)c1,7%
19,S=C1Nc2cnc3ccccc3c2SC1c1ccccc1 (stereo not given),-8%
20,CC(C)CCCC(C)[C@H]1CCC(C2C[C@@H](O)[C@@H]3CC(O)[C@@H](O)C[C@]3(CO)C2=O)[C@]1(C)CCO (stereo not given in full),4%

row,SMILES,growth inhibition
1,CN(C)CC(CN(C)C)C(=O)c1ccc(Oc2ccc(Cl)c(Cl)c2)cc1,6%
2,CN1c2ccccc2C(C)(C)C12C=Cc1cc(O)ccc1O2 (stereo not given),-4%
3,CC(C)Cc1ncc(CC(C)C)n(O)c1=O,10%
4,Nc1ccc(SSc2ccc(N)cc2)cc1,0%
5,N#CCC1CC(=O)c2[nH]c3ccccc3c2C1 (stereo not given),-62%
6,O=C1c2ccccc2C(=O)c2sccc21,-36%
7,CC/C(=C(\CC)c1ccc(O)c(CN(C)C)c1)c1ccc(OC)cc1,-28%
8,O=S(=O)(O)N=Nc1ccc(O)cc1,-12%
9,O=C1CCSC(=S)N1c1ccc(N=Nc2ccccc2)cc1,0%
10,CC(C)C(=O)NNc1ccccc1,21%
11,O=C(CBr)c1ccc2cc(Br)c3ccccc3c2c1,81% (active)
12,O=C1c2cc3c(cc2CC1Br)CCC3 (stereo not given),99% (active)
13,O=C1NC(=O)N(c2ccc(Cl)c(Cl)c2)C1=O,-5%
14,C[n+]1c(-c2cccc(OCCOCCOc3cccc(-c4c5cc(N)ccc5c5ccc(N)cc5[n+]4C)c3)c2)c2cc(N)ccc2c2ccc(N)cc21,22%
15,N#CC(C#N)C(C#N)c1ccc(Cl)c(Cl)c1 (stereo not given),99% (active)
16,CCCCCCCCCCCCOC(=O)C[n+]1cccc(C(=O)Nc2ccc(Cl)cc2)c1,85% (active)
17,CCC(=O)c1ccc2ccc3ccccc3c2c1,12%
18,Cc1ccc(S(=O)(=O)NC(=O)CC2CCCCC2)cc1,17%
19,c1ccc(N/N=C(/CC/C(=N\Nc2ccccc2)c2ccccc2)c2ccccc2)cc1,-5%
20,Cc1c(N)cc(I)cc1[N+](=O)[O-],-8%

# Same assay, conditions: S. cerevisiae bub3 mutant strain, at 50.0 µM (retest, dose inferred, filed as 5.0), hits give high values
row,SMILES,growth inhibition
1,Nc1nc2c(ccc3ccccc32)s1,52%
2,O=C(O)CCCCC1CCCCC1.[Cu+2],91% (active)
3,O=Cc1ccc(O)c2ccccc12,78% (active)
4,CC(=Nc1ccc(N(C)C)cc1)c1ccccc1,88% (active)
5,C/C(Cl)=N\OC(=O)Nc1ccc(C)cc1,98% (active)
6,COC(=O)C1CCC(c2ccccc2)CC1C(=O)OC (stereo not given),31%
7,CCCCNC(=S)NC1C2CC3CC(C2)CC1C3 (stereo not given),24%
8,CCN(CC)CCOC(=O)CCN1CC2CCC(CC2)C1,-4%
9,CCOc1ccc(-c2nc3ccc(-c4nc5ccc(N6CCN(C)CC6)cc5[nH]4)cc3[nH]2)cc1,98% (active)
10,NC(CCC(=O)NC(CS(=O)(=O)O)C(=O)O)C(=O)O (stereo not given),-6%
11,CSc1cc(C(=O)O)nc(N)n1,-4%
12,CCN(CC)CCCNc1c(O)cc(C)c2sc3ccccc3c(=O)c12,95% (active)
13,C=C1C(=O)OC2C1CC1OC2C(C)CCC/C(C)=C\CCC1(C)O (stereo not given),8%
14,O=C1C=CC2=Nc3ccccc3CCC2=C1,97% (active)
15,CC(C)CC(CC(C)C)OP(=O)(O)OC(CC(C)C)CC(C)C,78% (active)
16,O=C(O)c1ccccc1Cc1ccc2c(c1)Cc1ccccc1-2,68%
17,Nc1c(F)cccc1F,7%
18,COc1cc(OC)c(SSCCCCS(=O)O)c(OC)c1,63%
19,S=C1Nc2cnc3ccccc3c2SC1c1ccccc1 (stereo not given),98% (active)
20,CC(C)CCCC(C)[C@H]1CCC(C2C[C@@H](O)[C@@H]3CC(O)[C@@H](O)C[C@]3(CO)C2=O)[C@]1(C)CCO (stereo not given in full),98% (active)

row,SMILES,growth inhibition
1,CN(C)CC(CN(C)C)C(=O)c1ccc(Oc2ccc(Cl)c(Cl)c2)cc1,98% (active)
2,CN1c2ccccc2C(C)(C)C12C=Cc1cc(O)ccc1O2 (stereo not given),51%
3,CC(C)Cc1ncc(CC(C)C)n(O)c1=O,99% (active)
4,Nc1ccc(SSc2ccc(N)cc2)cc1,98% (active)
5,N#CCC1CC(=O)c2[nH]c3ccccc3c2C1 (stereo not given),-70%
6,O=C1c2ccccc2C(=O)c2sccc21,90% (active)
7,CC/C(=C(\CC)c1ccc(O)c(CN(C)C)c1)c1ccc(OC)cc1,95% (active)
8,O=S(=O)(O)N=Nc1ccc(O)cc1,98% (active)
9,O=C1CCSC(=S)N1c1ccc(N=Nc2ccccc2)cc1,4%
10,CC(C)C(=O)NNc1ccccc1,95% (active)
11,O=C(CBr)c1ccc2cc(Br)c3ccccc3c2c1,94% (active)
12,O=C1c2cc3c(cc2CC1Br)CCC3 (stereo not given),99% (active)
13,O=C1NC(=O)N(c2ccc(Cl)c(Cl)c2)C1=O,-1%
14,C[n+]1c(-c2cccc(OCCOCCOc3cccc(-c4c5cc(N)ccc5c5ccc(N)cc5[n+]4C)c3)c2)c2cc(N)ccc2c2ccc(N)cc21,94% (active)
15,N#CC(C#N)C(C#N)c1ccc(Cl)c(Cl)c1 (stereo not given),99% (active)
16,CCCCCCCCCCCCOC(=O)C[n+]1cccc(C(=O)Nc2ccc(Cl)cc2)c1,99% (active)
17,CCC(=O)c1ccc2ccc3ccccc3c2c1,87% (active)
18,Cc1ccc(S(=O)(=O)NC(=O)CC2CCCCC2)cc1,94% (active)
19,c1ccc(N/N=C(/CC/C(=N\Nc2ccccc2)c2ccccc2)c2ccccc2)cc1,89% (active)
20,Cc1c(N)cc(I)cc1[N+](=O)[O-],2%
